Here are results for eight molecules from PubChem BioAssay (Tox21).

Unmarked numbers belong to inactive results. Inconclusive results are not listed. Activity calls are given as the source filed them. Calls follow the shape of the dose curve; as a rule, active = well fitted curve in the direction sought with a large enough effect in the repeat runs; inconclusive = weak or mixed curves; inactive = no such curve, though single readings can be large; an effect the other way counts as inactive or inconclusive.

Experiment [1] can be described thus: qHTS RealTime-Glo MT Cell Viability Assay in HEK293 cells - 0 hour (AID 1224880). Also: top concentration of the series differs between compounds; nearly all actives have a fitted effect of over 45% in size. The procedure, abridged: (§1)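 Tox21 screen in HEK293 using RealTime-Glo MT chemistry, with cells and reagent co-dispensed. Luminescence proportional to viable cell number was captured at intervals during 40 h compound exposure at 37 C.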
In general terms: In qHTS, concentration-response curves come from the screen itself.

The nature of experiment [2]: A CellTox Green Cytotoxicity Assay to monitor cytotoxicity in HEK293 cells - 32 hour (AID 1224881). Also: nearly all actives have a fitted effect of over 40% in size. The essentials:
(§2)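 Seeding of HEK293 cells together with cytotoxicity dye preceded a 5 h incubation at 37 C/5% CO2. Test compounds in DMSO were then added and fluorescence monitored across 40 h.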

Experiment [3] can be described thus: A CellTox Green Cytotoxicity Assay to monitor cytotoxicity in HepG2 cells - 0 hour (AID 1224882). Also: nearly all actives have a fitted effect of over 35% in size. The procedure, abridged:
(§3)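 Nonlytic assay: viable cells exclude the dye, so fluorescence scales with cell death. HepG2 at 600 cells/well, compounds added after 5 h, signal read across 40 h.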

A short description of experiment [4]: A CellTox Green Cytotoxicity Assay to monitor cytotoxicity in HepG2 cells - 32 hour (AID 1224883). Also: nearly all actives have a fitted effect of over 50% in size. The essentials: as §3
The nature of experiment [5]: A CellTox Green Cytotoxicity Assay to monitor cytotoxicity in HEK293 cells - 8 hour (AID 1224884). Also: nearly all actives have a fitted effect of over 35% in size. The procedure, abridged:
as §2

Experiment [6] is described as follows: qHTS RealTime-Glo MT Cell Viability Assay in HepG2 cells - 16 hour (AID 1224885). Also: nearly all actives have a fitted effect of over 50% in size. The procedure, abridged:
(§4)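 Cell number in HepG2 cultures estimated from NanoLuc luminescence generated by metabolic reduction of a prosubstrate by living cells. The homogeneous, nonlytic format allowed repeated reads at 0, 8, 16, 24, 32 and 40 h of compound exposure.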

A short description of experiment [7]: qHTS RealTime-Glo MT Cell Viability Assay in HEK293 cells - 24 hour (AID 1224886). Also: top concentration of the series differs between compounds; nearly all actives have a fitted effect of over 50% in size. The procedure, abridged:
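Homogeneous bioluminescent viability format in HEK293 cells (600 cells/well). Following 5 h at 37 C/5% CO2, 23 nL compound was pintooled; the signal was measured repeatedly during 40 h incubation.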

The nature of experiment [8]: qHTS RealTime-Glo MT Cell Viability Assay in HEK293 cells - 8 hour (AID 1224887). Also: top concentration of the series differs between compounds; nearly all actives have a fitted effect of over 50% in size. The procedure, abridged: as §1
Experiment [9] in a line: A CellTox Green Cytotoxicity Assay to monitor cytotoxicity in HEK293 cells - 16 hour (AID 1224888). Also: nearly all actives have a fitted effect of over 35% in size. The essentials: as §2
A short description of experiment [10]: qHTS RealTime-Glo MT Cell Viability Assay in HepG2 cells - 0 hour (AID 1224889). Also: nearly all actives have a fitted effect of over 50% in size. The procedure, abridged:
as §4

Experiment [11] is described as follows: A CellTox Green Cytotoxicity Assay to monitor cytotoxicity in HepG2 cells - 8 hour (AID 1224890). Also: nearly all actives have a fitted effect of over 45% in size. The procedure, abridged:
as §3

The nature of experiment [12]: qHTS assay to identify small molecule antagonists of the estrogen receptor alpha (ER-alpha) signaling pathway using the BG1 cell line in the presence of 0.1 nM 17-beta-estradiol - cell viability counter screen (AID 1259241). Also: nearly all actives have a fitted effect of over 40% in size. The essentials: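 VM7Luc4E2 cells (endogenous full-length ER-alpha, 4xERE-luciferase), cultured 5 days in charcoal-stripped serum, exposed to compounds with 0.1 nM 17beta-estradiol (final) for 22 hr at 37C. Viability read in same wells as live-cell protease fluorescence after 30 min.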

Experiment [13] in a line: qHTS assay to identify small molecule antagonists of the androgen receptor (AR) signaling pathway using the MDA cell line in the presence of 0.5 nM R1881 - cell viability counter screen (AID 1259242). Also: nearly all actives have a fitted effect of over 45% in size. The essentials: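 R1881 at 0.5 nM final stimulated MDA-kb2 cells during 16 hr compound treatment at 37C. Cytotoxicity read: CellTiter-Fluor fluorescence after 30 min.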
Experiment [14] concerns the target Estrogen receptor (Homo sapiens) (UniProt P03372). The experiment in a line: qHTS assay to identify small molecule antagonists of the estrogen receptor alpha (ER-alpha) signaling pathway using the BG1 cell line in the presence of 0.1 nM 17-beta-estradiol (AID 1259244). Also: nearly all actives have a fitted effect of over 50% in size. The essentials: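 VM7Luc4E2; 4xERE-luciferase; 0.1 nM E2 final; 22 h co-incubation, 37C; ONE-Glo luminescence after 30 min at room temperature.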

A short description of experiment [15]: qHTS assay to identify small molecule HDAC inhibitors (AID 1259364). Also: potency is read from the fitted curve at half-maximal effect.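 Also: wild-type HCT-116 cells with endogenous class I/II HDAC activity; nearly all actives have a fitted effect of over 45% in size.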 As to activity change, negative = inhibition: top concentration of the series differs between compounds. The essentials:
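Relative class I and II HDAC activity is taken from the luminogenic signal in HCT-116 cells, with compound exposure 2 hr and reagent development 30 min at room temperature.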

Experiment [16] in a line: qHTS assay to identify small molecule HDAC inhibitors - cell viability counter screen (AID 1259365). The essentials:
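Wild-type HCT-116 cells, 1,500/well, cultured overnight, then compound-treated 2 h at 37 C. Viability measured as ATP luminescence with CellTiter-Glo after 30 min at room temperature.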

Experiment [17] can be described thus: qHTS assay to identify small molecule agonists of the sonic hedgehog signaling (Shh) pathway - cell viability counter screen (AID 1259366). Also: nearly all actives have a fitted effect of over 50% in size. The essentials: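 NIH/3T3-derived Gli1-Luc reporter cells, 2,000 per well, received compound after 4 h and were treated about 23 h at 37C. Viability measured in the same wells by CellTiter-Fluor fluorescence after 1 h.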

The nature of experiment [18]: qHTS assay to identify small molecule antagonists of the sonic hedgehog signaling (Shh) pathway - cell viability counter screen (AID 1259367). Also: nearly all actives have a fitted effect of over 55% in size. The procedure, abridged: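 Seed 3T3 Gli1-Luc cells at 2,000 per well; incubate 4 hr; add compound in DMSO, then conditioned medium; incubate at 37C with 5% CO2; add CellTiter-Fluor after 23 hr; read fluorescence 1 hr later.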
% is scaled to controls: 0 for no effect and ±100 for the full control effect.

Chain of Estrogen receptor (Homo sapiens) (P03372 whole entry, looked up): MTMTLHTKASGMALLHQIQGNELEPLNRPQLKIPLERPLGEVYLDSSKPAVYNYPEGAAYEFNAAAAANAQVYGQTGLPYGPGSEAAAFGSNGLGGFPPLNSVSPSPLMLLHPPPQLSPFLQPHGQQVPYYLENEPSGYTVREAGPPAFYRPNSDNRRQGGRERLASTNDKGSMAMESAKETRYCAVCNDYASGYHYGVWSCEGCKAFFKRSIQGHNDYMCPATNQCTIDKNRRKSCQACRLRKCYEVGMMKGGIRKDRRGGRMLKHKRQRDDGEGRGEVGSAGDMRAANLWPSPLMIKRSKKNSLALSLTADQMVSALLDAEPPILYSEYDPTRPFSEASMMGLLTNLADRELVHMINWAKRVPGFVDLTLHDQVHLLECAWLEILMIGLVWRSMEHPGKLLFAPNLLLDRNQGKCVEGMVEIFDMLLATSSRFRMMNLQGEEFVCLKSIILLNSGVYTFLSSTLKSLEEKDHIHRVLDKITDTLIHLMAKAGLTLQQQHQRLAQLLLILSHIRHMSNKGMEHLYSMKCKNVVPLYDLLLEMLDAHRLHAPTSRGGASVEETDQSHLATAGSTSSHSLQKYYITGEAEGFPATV

Take `Cc1ccc(Cl)c(OCC(O)CNC(C)(C)C)c1` (stereo unspecified): the Potency result in experiment [1], in [2], in [3], in experiment [4], in [5] and in [7] was “inactive” each time. The Potency entry in [8], in experiment [9], in [10], in experiment [11], in experiment [12] and in experiment [13] was “inactive” throughout. The Potency entry in [14], in experiment [15], in [17] and in [18] was “inactive” each time. In addition, the molecule was classed as inactive in [6] and in [16].

For the molecule `O=C1OC(=O)C2CC=CCC12` (stereo unspecified), the Potency entry in experiment [1], in experiment [2], in [3], in experiment [4], in [5] and in experiment [7] was “inactive” each time. Moreover, the Potency result in experiment [8], in experiment [9], in [10], in experiment [11], in experiment [12] and in [13] was “inactive” in each case. Further, the Potency result in experiment [14], in experiment [15], in experiment [17] and in [18] was “inactive” each time. Besides, the molecule was called inactive in [6] and in [16].

With `Cc1cc(C)c(C)c(O)c1`, the Potency entry in experiment [1], in experiment [2], in [3], in [4], in experiment [5] and in [7] was “inactive” in each case. The Potency result in [8], in [9], in experiment [10], in experiment [11], in [12] and in experiment [13] was “inactive” in each case. Further, the Potency result in experiment [14], in experiment [15], in experiment [17] and in experiment [18] was “inactive” each time. In addition, the molecule was classed as inactive in [6].

Consider `CCCCCCCCS`, for which the Potency result in experiment [1], in [2], in experiment [3], in [4], in [5] and in [7] was “inactive” in each case. In addition, the Potency result in experiment [8], in experiment [9], in experiment [10], in experiment [11], in [12] and in experiment [13] was “inactive” in each case. The Potency entry in [14], in [15], in experiment [17] and in experiment [18] was “inactive” throughout. The result in experiment [6] was inactive.

For the molecule `Cc1ccccc1CCO`, the Potency entry in [1], in experiment [2], in [3], in experiment [4], in [5] and in experiment [7] was “inactive” in each case. In addition, the Potency entry in experiment [8], in experiment [9], in [10], in experiment [11], in [12] and in experiment [13] was “inactive” throughout. The Potency entry in experiment [14], in [15], in experiment [17] and in experiment [18] was “inactive” in each case. Moreover, in experiment [6], the molecule was classed as inactive.

For `c1ccc(-c2ccc(-c3ccccc3)cc2)cc1`, the activity change, negative = cytotoxicity in [1] is 1.15% [at 15.8 µM]; in [7], 0.629% [at 15.8 µM]; in experiment [8], 0.793% [at 15.8 µM]; in experiment [10], -2.66% [at 15.8 µM]; in [12], 0.519% [at 19 µM]; in experiment [16], 0.606% [at 19 µM]. Further, the cytotoxicity increase in [2] was -3.83% [at 15.8 µM]; in experiment [4], 2.09% [at 15.8 µM]; in experiment [5] it was -5.69% [at 15.8 µM]; in experiment [11], -1.41% [at 15.8 µM]. Besides, the cytotoxicity in [3] is 0.432% [at 15.8 µM]. Besides, the activity change, negative = cytotoxic in experiment [6] was 0.423% [at 15.8 µM]. Also, the activity change in experiment [9] was -4.6% [at 15.8 µM, stronger effect = higher value]. The viability change, negative = cytotoxic in experiment [13] was 1.4% [at 19 µM]; in experiment [17], 0.865% [at 19 µM]; in experiment [18], -1.08% [at 19 µM]. Also, the activity change, negative = inhibition in experiment [14] was 56.5% [at 19 µM]. Further, in experiment [15], the Potency is 4.45 µM (active).

Turning to `CC(C)Oc1ccccc1O`, the Potency entry in experiment [1], in experiment [2], in experiment [3], in experiment [4], in [5] and in experiment [7] was “inactive” throughout. For the same molecule, the Potency entry in experiment [8], in [9], in experiment [10], in experiment [11], in experiment [12] and in [13] was “inactive” in each case. For the same molecule, the Potency result in experiment [14], in [15], in [17] and in experiment [18] was “inactive” throughout. Also, the outcome in experiment [6] and in experiment [16] was inactive.

Consider `CCCCCCCCCCCCSC#N`, for which the Potency result in experiment [1], in experiment [2], in experiment [3], in experiment [4], in [5] and in experiment [7] was “inactive” in each case. Also, the Potency result in experiment [8], in experiment [9], in experiment [10], in [11], in [12] and in experiment [13] was “inactive” throughout. The Potency entry in [14], in [15], in [17] and in [18] was “inactive” each time. Also, the molecule was called inactive in experiment [6] and in [16].
